In PubChem BioAssay AID687043 (Milwaukee Institute for Drug Discovery, 2013) one finds inhibition data, which are given here for 92 molecules.

One may read the inhibition as the change of the read-out against control, counted positive when it falls.

Each structure is given as a SMILES string. Hit rate of the full screen: of about 16,000 compounds, about 250 (1.6%) were called active.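 The calls were made as follows: active = inhibition above the average over every tested compound plus 3 SD (cut at about 40% in these data); inactive = the rest.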 This excerpt belongs to a sample that is enriched for actives.

The experiment has as its system Hepatitis C virus NS3 helicase. Kind of experiment: compounds blocking NS3h DNA binding – biochemical, fluorescence polarization, ChemBridge library, primary screen (AID 687043). To be noted: NS3h Cy5-dT15 DNA binding, at 100 µM, hits give high values.
As for `COc1ccc(-c2noc(-c3ccc(Br)cc3)n2)cc1`, the inhibition was 3.3% (inactive).
As for `CCOc1cc(/C=C2\C=C(c3ccc(C)cc3)OC2=O)ccc1OC(C)=O`, the inhibition was -4.9% (inactive).
The value for `FC(F)(F)c1ccc(/C=N\N2CCN(Cc3cccc4ccccc34)CC2)cc1` was 3.6% (inactive); that for `CCOC(=O)c1ccc(N2NC(=O)/C(=C/c3ccc(O)cc3)C2=O)cc1` was 5.1% (inactive); that for `COc1ccc(Br)cc1/C=C1/SC(=S)N(c2cccc(C(F)(F)F)c2)C1=O` was 11.5% (inactive).
With `O=C(Nc1cc(C(F)(F)F)ccc1Cl)C1CC(=O)N(c2ccc(Br)cc2)C1` (configuration not stated), the inhibition was 2.2% (inactive).
For the molecule `O=C(Nc1ccc(Cl)c(Cl)c1)Nc1nnc(-c2ccc(F)cc2)s1`, the inhibition was 21.5% (inactive).
The value for `COc1ccc(OC)c(N(CC(=O)Nc2cccc(Br)c2)S(C)(=O)=O)c1` was 9.1% (inactive); that for `Cc1ccc(/C=C/C(=O)Nc2ccc(Br)cc2)o1` was 42.5% (active).
As for `Cc1ccc(N2C(=O)NC(=O)/C(=C\c3ccc(I)cc3)C2=O)cc1`, the inhibition was 12.1% (inactive).
As to `Cc1cc(I)ccc1NC(=O)COc1ccc(Br)cc1`, the inhibition was 8% (inactive).
For `Cc1ccc(N2C(=O)CC(NCc3ccc(F)cc3)C2=O)cc1` (configuration not stated), the inhibition is 5% (inactive).
As to `CCN(CC)c1ccc(C=C2C(=O)N(C)C(=O)N(C)C2=O)c(O)c1`, the inhibition is 120% (active).
Turning to `COc1ccc(C2CC(=O)C3=C(C2)Nc2ccccc2NC3c2cccc(Cl)c2)cc1` (configuration not stated), the inhibition was 9.2% (inactive).
In the case of `O=C(Nc1ccc(Cl)cc1)/C(=C\c1cccc([N+](=O)[O-])c1)NC(=O)c1cccs1`, the inhibition was 0.7% (inactive).
As for `CCOc1ccccc1NC(=O)CN(c1ccc(OC)cc1)S(=O)(=O)c1ccc(C)cc1`, the inhibition was 13.8% (inactive).
Take `CCC(=O)/C=C1\Sc2ccccc2N1CC`: the inhibition was -1.3% (inactive).
For `Cc1cccc(-c2cc(NC(=O)COc3ccc(Cl)cc3Cl)n[nH]2)c1`, the inhibition is -2.4% (inactive).
The value for `CCOc1ccc(C2(Cc3ccccc3)C(=O)c3ccccc3C2=O)cc1` was 5.5% (inactive); that for `Cc1cccc(NC(=O)CSc2ncn[nH]2)c1` was 1.3% (inactive); that for `CCN(CC)c1ccc(NC(=O)/C(=C\c2ccccc2)NC(C)=O)cc1` was 56.6% (active).
The value for `CCOC(=O)C1=C(C)N=c2s/c(=C\c3ccc(F)cc3)c(=O)n2C1c1cccc(OC)c1` (configuration not stated) was 10% (inactive); that for `O=C(Nc1c(F)cc(F)cc1Br)c1cc2n(n1)C(C(F)(F)F)CC(c1cccs1)N2` (configuration not stated) was 11.4% (inactive); that for `O=C1NN(c2ccccc2)C(=O)/C1=C/c1c(Cl)cccc1Cl` was 8.3% (inactive).
Take `COc1ccc2oc(=O)c(-c3ccc(I)cc3)cc2c1`: the inhibition is 1.3% (inactive).
As for `Cn1c(=O)c2c(nc(Sc3ncn[nH]3)n2C)n(C)c1=O`, the figure is -6.5% (inactive); as for `COc1cc(C=C2C(=O)NC(=O)NC2=O)ccc1OCCOc1ccc([N+](=O)[O-])cc1`, 52.6% (active).
On to `CC(C)(C)c1ccc(C2C(C(=O)c3ccco3)=C(O)C(=O)N2c2ncc(S(=O)(=O)c3ccc([N+](=O)[O-])cc3)s2)cc1` (configuration not stated), for which the inhibition is 9.7% (inactive).
As for `CCOC(=O)c1ccc(NC(=O)CN(c2cccc([N+](=O)[O-])c2)S(=O)(=O)c2ccccc2)cc1`, the figure is 24.9% (inactive); as for `O=C(Nc1nccs1)c1ccc(NC(=O)C2CCCCC2)cc1`, 12.5% (inactive).
Consider `O=C(NCCCc1ccccc1)C1(c2ccccc2)CCCC1`, for which the inhibition is 27% (inactive).
As for `COc1ccc(S(=O)(=O)NCCC(C)C)cc1`, the figure is 4.2% (inactive); as for `O=C(c1cnn2c(C(F)(F)F)cc(-c3cccs3)nc12)N1CCCc2ccccc21`, 14.1% (inactive); as for `CCC(=O)N1CCN(c2ccc(C(=O)c3ccccc3)cc2F)CC1`, -2.8% (inactive).
As for `CC(=O)C1=C(C)NC(C)=C(C(C)=O)C1c1cn(-c2ccccc2)nc1-c1cccs1`, the inhibition is 15.6% (inactive).
Consider `FC(F)(F)c1cc(/C=C/c2ccccc2)n[nH]1`, for which the inhibition is 10.2% (inactive).
Turning to `CCc1ccc2oc(-c3ccc(NC(=O)c4ccccc4[N+](=O)[O-])cc3)nc2c1`, the inhibition was 17.7% (inactive).
As for `CCOc1ccc(C2=C/C(=C/c3ccc(OC)c(OC)c3)C(=O)O2)cc1`, the inhibition was -0.3% (inactive).
As for `COc1ccc(C(=O)CSc2nc(C)cc(C)n2)cc1[N+](=O)[O-]`, the figure is 18% (inactive).
Turning to `Cc1ccc(CCC(=O)Nc2ncc(Cc3ccc(F)cc3)s2)o1`, the inhibition is -10.4% (inactive).
Consider `COc1ccc(C2(CNC(=O)c3ccc(F)cc3)CCCC2)cc1OC`, for which the inhibition is 8.8% (inactive).
The value for `CCOc1ccc(NC(=O)CC2S/C(=N/N=C3/CCCc4ccccc43)NC2=O)cc1` (configuration not stated) was 16.3% (inactive).
As for `Cc1cc(/C=C2\C(=O)NC(=O)N(c3ccc4c(c3)OCO4)C2=O)c(C)n1-c1ccc(F)cc1`, the figure is 14.5% (inactive); as for `COc1ccc2oc(=O)c(C(N)=O)cc2c1`, 2.8% (inactive).
For the molecule `COc1ccc(Nc2nc(-c3ccccc3)c3cc(C)ccc3n2)cc1`, the inhibition is 6.7% (inactive).
As to `O=c1c(Cl)c(Cl)cnn1Cc1c(Cl)ccc(Cl)c1Cl`, the inhibition is 5% (inactive).
The value for `N/C(=N/OC(=O)c1ccccc1F)c1ccc(Br)cc1` was -3.4% (inactive); that for `Clc1ccc(Cn2c(CNc3ccc(Cl)cc3)nc3ccccc32)cc1` was 9.9% (inactive); that for `CCCCNC(=O)C(=O)NCCCOC(C)C` was 4.2% (inactive).
The value for `COc1cccc(C=C2C(=O)NC(=O)NC2=O)c1O` was 15.5% (inactive); that for `O=c1[nH][nH]c(=O)c2cc(N3CCCC3)ccc12` was 4.3% (inactive); that for `O=c1oc2ccc3ccccc3c2cc1-c1ccc(I)cc1` was 4.2% (inactive).
Take `COc1ccccc1N1CCN(S(=O)(=O)c2ccc(SC)cc2)CC1`: the inhibition is -1.6% (inactive).
For the molecule `O=C(NC(=S)Nc1ccc2oc(-c3ccc(Br)cc3)nc2c1)c1ccco1`, the inhibition is 17% (inactive).
Regarding `O=C(NCc1ccccc1)C1CC(=O)N(c2ccc(Cl)cc2)C1` (configuration not stated), the inhibition was 2.8% (inactive).
With `COc1ccccc1CNC(=O)C1CC(=O)N(c2ccc(F)cc2)C1` (configuration not stated), the inhibition is 1.7% (inactive).
As for `N#CC(C#N)=C1CCCc2ccccc2N1`, the figure is -4.1% (inactive); as for `CCOc1ccccc1NC(=O)c1ccc(CN2CCOCC2)cc1`, 6.1% (inactive); as for `Cc1ccc(NC2=CC(=O)C=CC2=O)c(C)c1`, -2.9% (inactive).
As for `O=C(Nc1ccc(Oc2ccccc2)cc1)c1ccco1`, the figure is 12% (inactive); as for `CCCCCCN1C(=O)C(=O)C(=C(O)c2ccccc2)C1c1ccccc1OC` (configuration not stated), 1.4% (inactive).
As for `O=C(Cn1cncn1)c1ccc(F)c(F)c1`, the figure is -2.3% (inactive); as for `O=C(NC1C2CC3CC(C2)CC1C3)c1cccc(I)c1` (configuration not stated), 15.2% (inactive); as for `O=C(NC(=S)Nc1ccc2oc(-c3cccnc3)nc2c1)c1ccc(Cl)cc1`, -3.5% (inactive).
Take `O=c1oc(-c2ccco2)nc2ccc(Cl)cc12`: the inhibition is -3.4% (inactive).
As for `O=C(Nc1ccncc1)c1cc2ccccc2o1`, the figure is 11.4% (inactive).
The value for `CCOC(=O)c1ccc(NC(=O)c2ccccc2OC)cc1` was 17.7% (inactive).
As for `Cc1ccc(C(=O)C[n+]2cc(-c3ccccc3)n3c2CCCCC3)cc1`, the figure is 54.5% (active).
On to `CCOC(=O)c1ccc(-c2ccc(/C=C(/C#N)C(=O)Nc3ccc4ccccc4c3)o2)cc1`, for which the inhibition was -1.8% (inactive).
As to `OCCNC1CCCc2c1[nH]c1ccc(-c3ccccc3)cc21` (configuration not stated), the inhibition is 2.8% (inactive).
As for `Cc1cccc(NC(=O)/C=C/c2ccc(F)cc2)c1`, the figure is 2.2% (inactive); as for `N#Cc1c(N)nc2sc(C(=O)Nc3ccccc3)c(N)c2c1-c1ccco1`, 65.7% (active); as for `CCN(CC)c1ccc(/C=C2\C(=O)NC(=O)N(c3ccc(OC)cc3)C2=O)c(OC)c1`, -5.2% (inactive).
For the molecule `O=C(NCCN1CCOCC1)/C(=C/c1ccc(F)cc1)NC(=O)c1ccccc1`, the inhibition is 15.5% (inactive).
As for `COC(=O)C1=C(C)NC2=C(C(=O)c3ccccc32)C1c1ccc(OCc2ccc(F)cc2)c(OC)c1` (configuration not stated), the figure is -0.7% (inactive).
As for `O=C1NC(=Nc2ccc(F)cc2)S/C1=C/c1ccc(Br)cc1`, the inhibition was 4.6% (inactive).
As for `Oc1ccc(Br)cc1CN1CCN(Cc2ccccn2)CC1`, the figure is -7.5% (inactive); as for `COC(=O)C(NC(=O)c1ccccc1)C12CC3CC(CC(C3)C1)C2` (configuration not stated), 7.5% (inactive); as for `Cc1nnc(Nc2ccc3c(c2)nc(C)n3Cc2ccccc2)c2ccccc12`, 2.2% (inactive).
The value for `O=C(/C=C/c1cc(Br)cs1)Nc1cccc(C(F)(F)F)c1` was 14.4% (inactive); that for `O=C1N=C(N2CCCC2)S/C1=C\c1cccc(Br)c1` was 9.8% (inactive).
With `O=c1cccc(-c2ccc(Br)cc2)o1`, the inhibition is 0.7% (inactive).
The value for `Cc1ccc2c(C)[n+](C)ccn12` was 15.6% (inactive); that for `CC(C)c1ccc(/C=C(\C(=O)c2ccccc2Cl)c2nc3ccccc3o2)cc1` was 10.6% (inactive).
As for `CC(C)Nc1nc(-c2ccc(Cl)cc2)nc2ccccc12`, the figure is 19.8% (inactive); as for `COc1ccc(-c2nc3sc(-c4ccc(OC)cc4)nc3s2)cc1`, 6% (inactive).
As to `O=C(NNC(=O)c1ccc(-c2ccccc2)cc1)Nc1ccccc1`, the inhibition was 6.7% (inactive).
The value for `O=[N+]([O-])c1ccc2c(c1)S(=O)(=O)N=C2Nc1cccnc1` was -7.4% (inactive); that for `O=C(O)CC1S/C(=N\N=C2/C(=O)Nc3ccccc32)N(c2ccc(O)cc2)C1=O` (configuration not stated) was 1.8% (inactive); that for `COc1cc(/C=C2/SC(=S)N(C)C2=O)ccc1OC(=O)c1cccs1` was 2.6% (inactive).
As for `CC(C)(C)N1C(=O)NC(=O)C(=Cc2cccs2)C1=O`, the figure is 75.4% (active); as for `Cc1ccc(N2C(=O)/C(=C/c3ccc(Oc4ccc([N+](=O)[O-])cn4)cc3)C(=O)NC2=S)cc1`, 25.1% (inactive).
